Data on 40 compounds can be found in PubChem BioAssay (EPA / NIEHS).

Active and inactive are the calls of the source. Rule for the calls: active = hit-call score of the fitted dose curve at least 0.9, where 1 is the maximum; inactive = score below 0.9.

Read-out in this assay: Monocyte Chemoattractant Protein-1 (MCP1), CCL2 (gene 6347)
Nature of the assay: BSK_SAg_MCP1: BioMAP Diversity Plus: SAg Assay for Monocyte Chemoattractant Protein-1 (MCP1) Biomarker Activity (AID 2283090). The settings on record: primary human HUVEC with PBMC; actives raise or lower the signal. The procedure:
BSK_SAg is a cell-based, multiplexed-readout assay that uses umbilical vein endothelium and peripheral blood mononuclear cells, a human vascular primary cell co-culture, with measurements taken at 24 hours after chemical dosing in a 96-well plate.BSK_SAg_MCP1 is an assay component measured in the BSK_SAg assay. It measures MCP-1 antibody related to regulation of gene expression using ELISA technology.Data from the assay component BSK_SAg_MCP1 was analyzed into 1 assay endpoint. This assay endpoint, BSK_SAg_MCP1, was analyzed with bidirectional fitting relative to DMSO as the negative control and baseline of activity. Using a type of binding reporter, gain or loss-of-signal activity can be used to understand changes in the signaling as they relate to the gene CCL2. Furthermore, this assay endpoint can be referred to as a primary readout, because this assay has produced multiple assay endpoints where this one serves a signaling function. To generalize the intended target to other relatable targets, this assay endpoint is annotated to the cytokine intended target family, where the subfamily is chemotactic factor.
The levels of cell surface (or secreted, indicated by the prefix "s") biomarker endpoints were measured by ELISA. Overt cytotoxicity to cells in confluent adherent cultures (all systems other than the BT system) was assessed by measuring total protein levels using sulforhodamine B (SRB) staining in parallel cultures at the time of biomarker measurements, indicated as SRB endpoints. For proliferation assays for adherent cell types, individual cell types are cultured at sub-confluence and relative cell numbers quantified by SRB staining at time points optimized for each system (48 h: 3C and CASM3C systems; 72 h: BT and HDF3CGF systems; 96 h: SAg system). SRB was performed by staining cells with 0.1% SRB after fixation with 10% TCA and reading wells at 560 nm.Viability and proliferation of PBMC (T cells) was quantified by Alamar Blue reduction for the SAg and BT systems. For PBMC viability (referred to as PBMC Cytotoxicity within the assay endpoint names), cells were plated (75,000/well in a 96-well plate) and then chemical samples added for 1 h before addition of activators, SEB and TSST-1 (20 ng/mL final concentration each). Cells were incubated for 90 h. Then, Alamar Blue (20 uL/well) (Invitrogen, Cat DAL1100) was added for 6 h, and the plates were read with a fluorescence microplate reader at 546/580 nm (excitation/emission). For PBMC proliferation, cells were plated and activated as above but incubated for only 16 h prior to addition of Alamar Blue. Plates were read after 6 h.
Take `CCCOc1ccc(S(=O)(=O)N2CCN(CC)CC2)cc1-c1nc2c(CC)n(Cc3ccccn3)nc2c(=O)[nH]1`: the result was inactive.

Regarding `CCCCCOC(C)=O`, the outcome was inactive.

Consider `COS(C)(=O)=O`, for which the result was inactive.

Turning to `NC(=O)N1c2ccccc2C=Cc2ccccc21`, the outcome was inactive.

For the compound `Cn1cc[nH]c1=S`, the outcome was inactive.

Take `O=C(Cl)C(F)(F)C(F)(F)C(F)(F)C(=O)Cl`: the outcome was inactive.

As for `Cc1nccn1-c1ccc(Sc2cccc(C3(C(N)=O)CCOCC3)c2)cc1`, the AC50 was 6.58 µM (active).

Consider `CCCCOC(=O)c1ccccc1`, for which the result was inactive.

Take `CC(C)C(=O)Nc1ccc([N+](=O)[O-])c(C(F)(F)F)c1`: the result was inactive.

`NC(N)=O`: the result was inactive.

Regarding `Cn1c(=O)c2[nH]cnc2n(C)c1=O`, the result was inactive.

Take `OCCOCCOCCO`: the result was inactive.

Turning to `CCCCCCCC1CCC(=O)O1` (stereo not given), the outcome was inactive.

On to `FC(F)(F)C(F)(F)C(F)(F)C(F)(F)C(F)(F)C(F)(F)I`, for which the result was inactive.

Turning to `C[C@@H](Oc1ccc(CNC(=O)c2cccnc2Oc2ccc3c(c2)OCO3)c(F)c1)C(=O)O`, the outcome was inactive.

With `COc1cc(C(C)C)c2c(c1)S(=O)(=O)N(COc1cc(=O)n3cccc(OCCN4CCCCC4)c3n1)C2=O`, the AC50 was 5 µM (active).

For `O=C(O)[C@H](O)[C@@H](O)C(=O)O`, the result was inactive.

In the case of `Cc1cccc(O)c1C`, the result was inactive.

For the compound `c1ccc(C(O[C@@H]2CCCN(CCc3ccc4c(c3)OCO4)C2)c2ccccc2)cc1`, the AC50 is 26.5 µM (active).

With `CNC(C)=O`, the outcome was inactive.

Turning to `O=C(O)c1cccc(C(=O)O)c1`, the outcome was inactive.

`c1ccc2cc3ccccc3cc2c1`: the result was inactive.

For the compound `CCOC(N)=O`, the outcome was inactive.

`O=c1[nH]cnc2c1ncn2[C@H]1CC[C@@H](CO)O1`: the result was inactive.

Take `OC(O)(C(F)C(O)(O)C(F)(F)F)C(F)(F)F`: the outcome was inactive.

Turning to `O=S(=O)(O)CCC(F)(F)C(F)(F)C(F)(F)C(F)(F)C(F)(F)C(F)(F)F`, the result was inactive.

Turning to `CCCCCCCCN(C)C`, the outcome was inactive.

`C=CN1CCCC1=O`: the result was inactive.

As to `OC[C@H]1O[C@@](CO)(O[C@H]2O[C@H](CO)[C@@H](O)[C@H](O)[C@H]2O)[C@@H](O)[C@@H]1O`, the outcome was inactive.

As for `NC(=O)N(O)[C@@H]1COc2cc(OCc3ccccc3)ccc21`, the outcome was inactive.

For the compound `c1ccc2c(c1)-c1cccc3c1c-2cc1ccccc13`, the result was inactive.

Take `C[Si](C)(C)C(F)(F)C(F)(F)C(F)(F)F`: the outcome was inactive.

For `NCC(F)(F)C(F)(F)C(F)(F)C(F)(F)F`, the outcome was inactive.

Regarding `O=C(O)c1cccc(C[C@@H]2COc3ccc(OCc4nc5cc(F)ccc5s4)cc3[C@@H]2O)c1`, the outcome was inactive.

For `CCCCCCOC(=O)CC(CC(=O)OCCCCCC)(OC(=O)CCC)C(=O)OCCCCCC`, the outcome was inactive.

`CCOc1ccc2[nH]cc(C(=O)NCc3ccccc3)c(=O)c2n1`: the result was inactive.

In the case of `CCc1cccc(CC)c1N`, the result was inactive.

For `FC(F)(F)COC(OCC(F)(F)F)OCC(F)(F)F`, the outcome was inactive.

Consider `Nc1ccn([C@@H]2O[C@H](CO)[C@@H](O)[C@@H]2O)c(=O)n1`, for which the result was inactive.

`CC1(C)C(=O)N(Cl)C(=O)N1Cl`: the outcome was inactive.

As a reminder, the AC50 is the concentration giving half of the maximal activity seen.
